This is part of a sample that, as a whole, favours compounds with a hit. Of some 79,000 tested, about 15% had one in any assay. Calls of active or inactive are those of the source. Rule as the data show it: active = growth inhibition above about 70%; inactive = the rest.
Columns and labels:
[1] = NCI Yeast Anticancer Drug Screen. Data for the rad52 strain (AID 147);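 also: 0% = growth of vehicle-treated control cultures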; conditions: S. cerevisiae rad52 mutant growth inhibition, active compounds read high
Outline: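 Here a repair-compromised yeast strain receives each compound; its growth is then quantified and normalised to vehicle-only controls.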

[2] = NCI Yeast Anticancer Drug Screen. Data for the wt1 strain (AID 149);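 also: 0% = growth of vehicle-treated wt1 cultures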; conditions: S. cerevisiae wt1 strain (SPY 50644) growth inhibition, active compounds read high
Outline: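 wt1 yeast, compound-treated; % growth inhibition vs vehicle control.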

[3] = NCI Yeast Anticancer Drug Screen. Data for the rad50EPP+ strain (AID 151);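 also: 0% = growth of vehicle-treated control cultures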; conditions: S. cerevisiae rad50 mutant strain, active compounds read high
Outline: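 Read-out is yeast growth inhibition relative to vehicle; cells used were the rad50EPP+ strain.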

[4] = NCI Yeast Anticancer Drug Screen. Data for the rad50 strain (AID 155);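 also: 0% = growth of vehicle-only cultures of the same strain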; conditions: S. cerevisiae rad50 strain growth inhibition, active compounds read high
Outline: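 Genetically altered yeast (DNA repair pathway); compound treatment; growth inhibition vs vehicle ctrl.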

[5] = NCI Yeast Anticancer Drug Screen. Data for the mec2-1 strain (AID 157); conditions: S. cerevisiae mec2-1 strain, active compounds read high
Outline: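 Using mec2-1 yeast: add compound, measure growth, express inhibition versus vehicle-treated cultures.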

[6] = NCI Yeast Anticancer Drug Screen. Data for the rad14 strain (AID 159);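 also: 0% = growth of vehicle-treated control cultures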; conditions: S. cerevisiae rad14 strain growth inhibition, active compounds read high
Outline: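 Test compounds were applied to a repair-deficient yeast strain. Its growth was then compared with that of cultures given vehicle alone, and inhibition was expressed relative to those controls.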

[7] = NCI Yeast Anticancer Drug Screen. Data for the sgs1 mgt1 strain (AID 161);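 also: 0% = growth of cultures given vehicle only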; conditions: S. cerevisiae sgs1 mgt1 strain, active compounds read high
Outline: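 This yeast growth screen uses a strain with defined DNA-repair lesions; compound-treated growth is compared with vehicle-treated growth.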

[8] = NCI Yeast Anticancer Drug Screen. Data for the CLN2oe strain (AID 163);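 also: 0% = growth of vehicle-only control cultures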; conditions: S. cerevisiae CLN2oe strain, active compounds read high
Outline: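 Whole-cell yeast growth assay. A strain engineered for altered cell-cycle control received compound, and inhibition relative to vehicle-treated cultures was recorded.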

[9] = NCI Yeast Anticancer Drug Screen. Data for the cln2 rad14 strain (AID 165);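 also: 0% = growth equal to vehicle treated cultures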; conditions: S. cerevisiae cln2 rad14 strain, active compounds read high
Outline: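 Yeast strain cln2 rad14, bearing defects in cell cycle control and DNA repair, serves as the test system; values reflect growth inhibition compared with vehicle.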

[10] = NCI Yeast Anticancer Drug Screen. Data for the bub3 strain (AID 167); conditions: S. cerevisiae bub3 mutant strain, active compounds read high
Outline: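 Yeast carrying a defined mutation is treated with each compound, and growth is compared with that of vehicle-exposed cells to give inhibition.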

[11] = NCI Yeast Anticancer Drug Screen. Data for the wt2 strain (AID 169);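 also: 0% = growth of vehicle-treated yeast cultures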; conditions: S. cerevisiae wt2 strain growth inhibition, active compounds read high
Outline: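 Treated yeast vs. vehicle-treated yeast: growth inhibition determined.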

[12] = NCI Yeast Anticancer Drug Screen. Data for the sgs1 strain (AID 173);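 also: 0% = growth of vehicle-only control cultures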; conditions: S. cerevisiae sgs1 mutant, active compounds read high
Outline: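 A genetically defined yeast mutant is incubated with the test compound, and its growth is compared to that of the same strain given vehicle.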

[13] = NCI Yeast Anticancer Drug Screen. Data for the mlh1 rad18 strain (AID 175); conditions: S. cerevisiae mlh1 rad18 strain growth inhibition, active compounds read high
Outline: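 Steps: expose repair-defective yeast to compound; measure growth; express inhibition against vehicle-treated controls.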

[14] = NCI Yeast Anticancer Drug Screen. Data for the rad18 strain (AID 177); conditions: S. cerevisiae rad18 mutant growth inhibition, active compounds read high
Outline: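 Measured value is growth inhibition of a yeast strain bearing a DNA repair alteration, referenced to vehicle-treated cells.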

[15] = at 5.0 µM (retest, dose inferred, filed as 0.5)
[16] = at 50.0 µM (retest, dose inferred, filed as 5.0)

Measured: growth inhibition

CN(NC(=O)/C(=C/c1ccc(O)cc1)NC(=O)c1ccccc1)c1ccnc2cc(Cl)ccc12
inactive: [1]; at 1.2 µM 2% | [1]; at 3.7 µM 9% | [1]; at 11.0 µM 35% | [1]; at 33.0 µM 60% | [2]; at 1.2 µM 3% | [2]; at 3.7 µM 4% | [2]; at 11.0 µM 11% | [2]; at 33.0 µM 40% | [2]; at 100.0 µM 69% | [3]; at 1.2 µM -2% | [3]; at 3.7 µM 3% | [3]; at 11.0 µM 14% | [3]; at 33.0 µM 34% | [3]; at 100.0 µM 42% | [4]; at 1.2 µM -2% | [4]; at 3.7 µM -4% | [4]; [15] 6% | [4]; at 11.0 µM 15% | [4]; at 33.0 µM 68% | [4]; [16] 20% | [5]; at 1.2 µM 1% | [5]; at 3.7 µM 4% | [5]; [15] 15% | [5]; at 11.0 µM 12% | [5]; at 33.0 µM 44% | [5]; [16] 2% | [5]; at 50.0 µM 46.9% | [6]; at 1.2 µM 0% | [6]; at 3.7 µM 2% | [6]; at 11.0 µM 13% | [6]; at 33.0 µM 38% | [6]; at 100.0 µM 60% | [7]; [15] 9% | [7]; [16] 9% | [7]; at 50.0 µM 51.1% | [8]; at 1.2 µM 6% | [8]; at 3.7 µM 3% | [8]; at 11.0 µM 13% | [8]; at 33.0 µM 39% | [8]; at 100.0 µM 65% | [9]; [15] -3% | [9]; [16] 2% | [9]; at 50.0 µM -2.45% | [10]; at 1.2 µM -1% | [10]; at 3.7 µM 4% | [10]; [15] 21% | [10]; at 11.0 µM 16% | [10]; at 33.0 µM 43% | [10]; [16] 65% | [10]; at 50.0 µM 55.1% | [10]; at 100.0 µM 68% | [11]; at 1.2 µM -3% | [11]; at 3.7 µM -1% | [11]; at 11.0 µM 11% | [11]; at 33.0 µM 47% | [12]; at 1.2 µM 2% | [12]; at 3.7 µM 4% | [12]; at 11.0 µM 14% | [12]; at 33.0 µM 67% | [13]; [15] 1% | [13]; [16] 2% | [14]; at 1.2 µM 1% | [14]; at 3.7 µM 7% | [14]; at 11.0 µM 45%
active: [1]; at 100.0 µM 79% | [4]; at 50.0 µM 80.1% | [4]; at 100.0 µM 81% | [5]; at 100.0 µM 72% | [11]; at 100.0 µM 70% | [12]; at 100.0 µM 83% | [13]; at 50.0 µM 80.3% | [14]; at 33.0 µM 78% | [14]; at 100.0 µM 87%
